Screening results deposited in PubChem BioAssay by The Scripps Research Institute Molecular Screening Center.
In the library only some 4.5% were active in any assay of this set; here they are far more common.
FXN GAA850 act – FXN promoter activators, primary screen, cell-based, luciferase luminescence, HEK293 lucGAA850. activation, % at 6 µM. AID 540364, 2011. HEK293 lucGAA850 FXN promoter luciferase reporter, 24 h; percent of 10 µM SAHA response. hit rate 0.56% among 360,000;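 active = activation above the average of all compounds screened plus 3 SD, cutoff fixed separately per campaign, cut at about 7.5% in these data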;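 also: 0% = DMSO wells and 100% = 10 µM SAHA wells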
ssDAF-12 act – S. stercoralis DAF-12 nuclear receptor activators, primary screen, cell-based, luminescence, HEK293, GRIP1 co-expression, lit1-tk-luc; Nuclear hormone receptor DAF-12 (Strongyloides stercoralis); HEK293 ssDAF-12/GRIP1 lit1-tk-luc reporter; % of 3 µM dafachronic acid response; activation, % at 6.8 µM; hit rate 1% among 370,000; AID 652126, 2013;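 active = activation above the mean over all tested compounds plus 3 SD, cut at about 0.9% in these data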;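 also: 0% = DMSO-only wells and 100% = 3 µM delta7-dafachronic acid wells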
DAX1 inh-1 – DAX1 (NR0B1) inhibitors, primary screen, cell-based, HEK293, Gal4-DAX1, luciferase luminescence; Nuclear receptor subfamily 0 group B member 1 (Homo sapiens), P51843; HEK293 Gal4-DAX1 luciferase reporter; inhibition, % at 6.75 µM; hit rate 0.99% among 340,000;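 active = inhibition above the mean over all tested compounds plus 3 SD, cut at about 4.2% in these data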;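 also: 0% = DAX1-transfected cells with DMSO and 100% = empty-vector control cells with DMSO; inhibition shows as a rise in luminescence from relieved DAX1 repression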
Target sequence (P51843 207-470 limits assumed): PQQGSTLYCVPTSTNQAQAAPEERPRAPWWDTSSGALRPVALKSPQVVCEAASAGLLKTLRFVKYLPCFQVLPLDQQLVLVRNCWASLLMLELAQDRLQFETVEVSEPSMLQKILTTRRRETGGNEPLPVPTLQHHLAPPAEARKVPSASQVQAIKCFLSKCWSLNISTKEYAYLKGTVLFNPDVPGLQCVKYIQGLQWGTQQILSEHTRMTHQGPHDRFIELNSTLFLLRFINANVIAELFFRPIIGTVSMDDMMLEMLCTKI
hcDAF-12 act – H. contortus DAF-12 nuclear receptor activators, primary screen, cell-based, luminescence, HEK293, lit1-tk-luc reporter; activation, % at 6.8 µM; AID 652067, 2013; hit rate 1.4% among 370,000; HEK293 hcDAF-12 lit1-tk-luc reporter; 0% DMSO, 100% Δ7-dafachronic acid;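 active = activation above the mean of all tested compounds plus 3 SD, cut at about 5.5% in these data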;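 also: 100% = response to 3 µM Δ7-dafachronic acid high control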
DAX1 inh-2 – DAX1 (NR0B1) inhibitors on StAR promoter, primary screen, cell-based, luminescence, SF-1 (NR5A1), full-length DAX-1; inhibition, % at 6.8 µM; hit rate 1.1% among 370,000; HEK293T StAR-luciferase reporter, SF-1/DAX-1 repression relief;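 active = inhibition above the mean over all tested compounds plus 3 SD, cut at about 3.6% in these data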;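 also: 0% = DAX-1 cells with DMSO and 100% = cells lacking DAX-1 with DMSO; higher inhibition means more luminescence from relief of DAX-1 repression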
hgDAF12 agonist – H. glycines DAF-12 receptor agonists, primary screen, cell-based, luminescence, HEK293, GAL4 fusion, UAS-luciferase. Nuclear hormone receptor DAF-12 (Heterodera glycines), GAL4 fusion. HEK293 GAL4-hgDAF12 UAS-luciferase reporter, agonist luminescence; normalized to butyrate control. activation, % at 6.8 µM. hit rate 1.8% among 370,000;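 active = activation above a cutoff set at the mean of all screened compounds plus 3 SD, cut at about 10% in these data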;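 also: 0% = DMSO wells and 100% = sodium butyrate wells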
* = called active by the depositor; . = no result shown.

SMILES	FXN GAA850 act	ssDAF-12 act	DAX1 inh-1	hcDAF-12 act	DAX1 inh-2	hgDAF12 agonist
Cc1ccc(C(=O)/C=C2\NCCNC2=O)cc1	0	0	2	3	3.8*	13*
CCOc1ccc2nc(N3CCC(C(=O)NCCCN4CCOCC4)CC3)sc2c1	5	-1	2	2	0	12*
COCCNC(=O)c1ccc2c3n(nc2c1)-c1ccccc1CO3	5	0	2	6.4*	2	12*
O=S(=O)(N1CCCCC1)n1c(Cc2ccccc2)nc2ccccc21	3	1.9*	0	-1	0	-1
CCNC(=S)NNC(=O)CSc1nnc(SCc2cccc3ccccc23)s1	.	-2	.	2	0	4
Cc1ccsc1C(=O)OCc1nnc(-c2ccccc2)o1	3	-1	2	1	4.0*	2
c1ccc(SCCCCNC2CCCC2)cc1	3	1.7*	0	1	1	1
Cc1nn(-c2ccccc2)c(Cl)c1C(=O)N1CCN(C)CC1	-1	-1	9.1*	0	-1	2
COC(=O)[C@]12C[C@H](CC(=O)NCc3ccccc3)C(=O)N(Cc3ccco3)C1=C[C@H](C(C)(C)C)O[C@@H]2C	.	-1	.	-1	0	1
Cc1nn2c(-c3ccc(Cl)cc3)nnc2s1	0	-2	0	-1	0	-1
CCCOc1ccc(-c2nnc(-c3ccncc3)o2)cc1	1	-1	3	1	1	11*
CSc1ccccc1NC(=O)CN(C)Cc1ccc(Br)cc1	3	-1	0	-1	-1	-2
COc1ccc(C(=O)n2cnc3ccccc32)cc1[N+](=O)[O-]	2	1.4*	1	5	0	4
COC(=O)c1ccc2c(c1)N(C)CCS2	-1	-1	4.4*	-1	0	-3
N/C(=N\OC(=O)c1ccncc1)c1cccc([N+](=O)[O-])c1	5	-1	0	1	0	2
COC(=O)[C@]12C[C@H](CC(=O)NCCC(C)C)C(=O)N(Cc3ccco3)C1=C[C@H](C(C)C)O[C@@H]2C1CC1	.	-1	.	-3	0	4
Cn1c(SCC(=O)Nc2ccc(S(=O)(=O)Nc3nccs3)cc2)nc2sc3c(c2c1=O)CCCC3	.	-2	.	-1	2	3
COc1ccc(CC(=O)OCC(=O)c2c[nH]c3ccccc23)cc1	2	0	-1	2	-1	0
CCCCOCCCNC(=O)C[C@H]1C[C@@]2(C(=O)OC)C(=C[C@H](C(C)(C)C)O[C@@H]2C)N(Cc2cccc3ccccc23)C1=O	.	-2	.	-2	-1	-2
C[C@@H](NS(=O)(=O)c1c(F)cccc1F)c1ccccc1	.	-1	.	-2	1	1
Cc1nc2sc3c(c2c(=O)o1)CCCC3	0	1.0*	0	5	0	-1
Cc1ccccc1CNC(=O)CN1CCCc2ccccc21	.	-1	.	0	-1	0
Cc1ccc(-c2nc3sc4c(c3c(=O)n2N)CCCC4)cc1	2	0	2	5.8*	3	12*
Cc1cccc(OCCNC(=O)c2cncc(Br)c2)c1	-1	3.3*	1	0	0	2
CN(C)C(=O)COC(=O)c1cccc(CN2C(=O)c3ccccc3C2=O)c1	-1	-1	2	0	0	-1
SMILES	FXN GAA850 act	ssDAF-12 act	DAX1 inh-1	hcDAF-12 act	DAX1 inh-2	hgDAF12 agonist
CCCc1nc2ccc(C)cn2c1Cc1ccsc1	.	0	.	5.6*	2	5
Clc1ccc(-n2cnc3c(Cl)ncnc32)cc1Cl	-1	-1	1	1	1	2
CCN(C)C(=O)CNc1nnnn1-c1ccccc1	.	-1	.	-2	-1	6
CCSc1nnc(NC(=O)C2CCCN(S(=O)(=O)c3cnc[nH]3)C2)s1 (stereo unspecified)	0	-1	13*	-1	1	-1
COc1ccc(C(=O)N[C@H](C(=O)NCCCSc2ccccc2)C(C)C)cc1	-2	-1	7.8*	-2	0	2
C=CCn1c(SCc2cccc(C(F)(F)F)c2)nnc1-c1ccc(OC)cc1	.	-2	.	-3	-1	1
CCCNC(=O)N1[C@@H](CO)[C@H](c2ccc(C3=CCCC3)cc2)[C@@H]1CN(CC)S(=O)(=O)c1ccccc1[N+](=O)[O-]	.	-2	.	-3	0	-2
N#Cc1ccc(-c2nc3c4ccccc4ccn3c2Cc2ccsc2)cc1	.	1.5*	.	3	0	3
CC(=O)NCCCNc1ccc([N+](=O)[O-])cc1	1	-1	0	6.1*	-1	5
CCCC[C@H](C(=O)N(C)c1cccc(OC)c1)[C@@H](O)c1ccc2ccccc2c1	.	-1	.	-3	-1	-1
CCN(CC)C(=O)OCCc1cc2ccccc2c(=O)o1	3	-1	-1	1	1	0
CCOC(=O)c1ccc(N=Cc2nc(-c3ccccc3)oc2OC(C)=O)cc1	0	-1	2	0	0	2
CCCNC(=O)c1nn2cc(Br)cnc2c1Cl	-2	-1	2	-2	0	1
O=C(Nc1ccccc1)c1cc(C2CCCCN2C(=O)c2cccs2)on1 (stereo unspecified)	0	-2	.	-1	0	2
COc1ccccc1-c1cc(C(=O)N2CCCC2)no1	3	0	3	6.5*	3	9
CCOP(=O)(OCC)C(NC(=O)c1ccc(OC)cc1)c1ccccc1 (stereo unspecified)	-2	-2	4.3*	-1	1	-2
Cc1ccccc1C(=O)Nc1ccnn1C1CCN(Cc2c(C)n(C)c3ccccc23)CC1	-1	-1	1	6.1*	0	0
Cc1ccc(CC(C(=O)O)C(C)C(=O)Nc2ccc(F)cc2)cc1 (stereo unspecified)	1	0	0	5	0	3
Cn1c(N)c(C(=O)/C=C/c2ccccc2)c(=O)[nH]c1=O	6	1.1*	2	3	1	9
CCCCOCCCNC(=O)C[C@H]1C[C@@]2(C(=O)OC)C(=C[C@H](COCc3ccccc3)O[C@@H]2C)N(Cc2ccc(Cl)cc2Cl)C1=O	.	-1	.	-2	-1	7
